Compounds with a hit are over-represented: about 8.3% of the library has one in this group of screens.
FMDV antiviral: High Throughput Screening for Foot and Mouth Disease Virus Antivirals; FMDV antiviral cell-based qHTS; Potency, µM (doses to about 57.9 µM), inactives show top-dose activity change, negative = inhibition, hits mostly inhibitors; 410,000 tested, 1.2% active; calls by dose curve; tested in HEK293T cells; further: read-out not given here; potency means the concentration at half of the fitted maximal effect; nearly all actives have a fitted effect of over 45% in size
FBPA Giardia inh: qHTS Assay for Inhibitors of Fructose-1,6-bisphosphate Aldolase from Giardia Lamblia; A8B2U2; purified Giardia FBPA; Potency, µM (top dose mostly 59.6 µM), inactives show at the highest dose activity, negative = inhibition, most hits filed as inhibitors; 290,000 tested, 0.71% active; further: potency means the concentration at half of the fitted maximal effect; nearly all actives have a fitted effect of over 55% in size
Target sequence (A8B2U2 whole entry, looked up): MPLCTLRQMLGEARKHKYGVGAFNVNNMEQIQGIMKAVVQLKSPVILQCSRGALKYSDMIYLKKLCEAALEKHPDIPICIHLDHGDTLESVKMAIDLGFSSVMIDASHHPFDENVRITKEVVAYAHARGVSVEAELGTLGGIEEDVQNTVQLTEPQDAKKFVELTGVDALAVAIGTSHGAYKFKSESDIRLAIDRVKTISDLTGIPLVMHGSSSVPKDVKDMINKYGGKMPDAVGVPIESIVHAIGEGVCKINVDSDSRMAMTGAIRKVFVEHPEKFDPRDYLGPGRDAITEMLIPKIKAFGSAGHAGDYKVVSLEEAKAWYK
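Giardia FBPA (40 nM reagent) was preincubated 10 min at RT with compound (up to 57.5 uM final), then substrate plus GAPDH/TPI/NAD/arsenate coupling system with diaphorase/resazurin was added; resorufin fluorescence (525/598 nm) was read after 20 min.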
MARV entry inh: qHTS for inhibitors of binding or entry into cells for Marburg Virus. Marburg virus pseudotyped entry inhibition, cell reporter. Potency, µM (series often up to 37.8 µM), for inactives: at the highest dose activity change, negative = inhibition, most hits filed as inhibitors. 300,000 tested, 1.8% active. AID 540276, 2011; calls by dose curve; tested in HEK293 cells; further: potency means the concentration at half of the fitted maximal effect
HCV inhibitor: qHTS Assay for Inhibitors of Hepatitis C Virus (HCV); Huh7.5.1 HCVcc-Cre infection, luciferase reporter, 44 h; 340,000 tested, 3.4% active; Potency, µM (highest dose often 41.8 µM), inactives show at the top dose activity change, negative = inhibition, hits mostly inhibitors; further: potency means the concentration at half of the fitted maximal effect
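Infectious HCV cell culture screen: compound-treated cells (1,000/well, pre-plated 4 h) are infected with HCVcc-Cre at roughly 0.5 moi and grown 44 h. Infection is quantified by luciferase signal after 15 min substrate incubation at room temperature.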
HCMV inh: qHTS Assay for inhibitors of the human cytomegalovirus (HCMV). HFF cells, HCMV-luciferase reporter, 72 h; hits give low values. activity change, negative = inhibition, % at 57.5 µM. 410,000 tested, 4.5% active. AID 1259415, 2018; in the data active means activity change below about -60%; inconclusive means no clear call, values can overlap the other calls; inactive means above about -39%
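Two compound doses tested in HFFs infected with HCMV-luciferase, MOI 1 PFU/cell, 72 h at 37C. Lysate luminescence read with OneGlo; data normalized against buffer-only and 10uM Salinomycin inhibitor controls.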
LASV entry inh: qHTS for Inhibitors of binding or entry into cells for Lassa Virus | Lassa virus pseudotype entry inhibition, cell reporter | Potency, µM (doses to about 37.9 µM), for inactives: at the highest dose activity change, negative = inhibition, actives largely listed as inhibitors | 300,000 tested, 1.2% active | AID 540256, 2011; calls by dose curve; tested in HEK293 cells; further: potency means the concentration at half of the fitted maximal effect; nearly all actives have a fitted effect of over 50% in size
Active calls of the source: *; ? = inconclusive; / = no result shown; [ ] = dose if it differs, or a comment. Unless noted, the call rests on the fitted dose curve; in most records, active means well fitted curve in the direction sought with a large enough effect; inconclusive means small, poorly fitted or top-dose-only effect, or another doubt; inactive means no such curve, though single readings can be large; an effect the other way counts as inactive or inconclusive. On the % scale 0 is the no-effect control and ±100 the full control effect.

SMILES | FMDV antiviral | FBPA Giardia inh | MARV entry inh | HCV inhibitor | HCMV inh | LASV entry inh
O=C(Nc1ccc2oc(-c3ccccc3)nc2c1)c1ccncc1 | ? | 0.5% | ? | 10µM* | -35.6 | -13.4%
CN(C)C(=O)c1ccc(-c2ccc3ncnc(NCCN4CCOCC4)c3c2)cc1 | 13.9% | 7.3% | / | / | / | /
COc1cc2c(cc1NC(=O)CSc1nnc(COc3ccc(Cl)cc3)n1C)oc1ccccc12 | -9.7% | -3.2% | ? | 6.31µM* | 38.5 | -5.5%
CCOc1ccc(CCNCc2c(C(=O)O)n(Cc3ccc(C)cc3)c3cc(OC)ccc23)cc1 | -25.1% | / | / | / | -5.0 | ?
C=CCOc1ccccc1CN1CCC(C(=O)Nc2cccc(-c3ccn[nH]3)c2)CC1 | -20.1% | 2.4% | / | ? | -63.7* | /
C=CC[C@@H]1C=C[C@H](ON=C[C@@H](N[S+](=O)([O-])c2ccc(C)cc2)[C@H](C)C=CCC(=O)OC)[C@H](CO)O1 | / | / | -13.8%[14.2 µM] | / | / | /
Cc1ccc([C@H]2C[C@@H](n3cc(C4CC4)nn3)[C@H](O)CN2CC2CCCCC2)cc1 | -20.1% | / | ? | / | 12.1 | /
c1ccc(-c2cc(-c3ccccc3)[n+](-c3ccccc3)c(-c3ccccc3)c2)cc1 | 17.8µM* | 5.7% | ? | ? | -101.2* | ?
CC1CCN(S(=O)(=O)c2ccc3c(c2)oc(=O)n3CC(=O)NCc2ccc(F)cc2)CC1 | -14.8% | / | ? | / | -97.0* | -14.6%[46.1 µM]
OC1(c2cccnc2)CCN(Cc2ccc3c(c2)CN(Cc2cc(F)ccc2F)CCO3)CC1 | -18.2% | / | / | / | / | /
CC(C)(C)c1ccc(OCC(=O)Nc2c(C(=O)c3ccc(F)cc3)oc3ccccc23)cc1 | 1.9% | / | 8.3%[46.1 µM] | / | 12.9 | 3.9%[46.1 µM]
Cc1cccc(Oc2nc3ccccn3c(=O)c2/C=C(\C#N)C(=O)NC2CCS(=O)(=O)C2)c1C (centres undefined) | ? | -5.3% | ? | -3.9% | -96.3* | ?
O=C1CCC[C@H]2[C@@H](Cc3ccccc3)[C@@H](NS(=O)(=O)c3ccc(Cl)cc3)CC[C@]23CCCN13 | / | / | / | / | -92.0* | /
COc1cccc(Nc2ncc3nc(C)c(=O)n(CCC#N)c3n2)c1 | -6.1% | -19.7% | / | / | / | /
CC(C)CNc1nc(C#N)nc(Nc2ccccc2)n1 | / | 1.9% | / | / | / | /
CC(=O)N(C)c1ccc(OCC(O)COc2ccc(N(C)C(C)=O)cc2)cc1 | 0.4% | 2.6% | 16.7% | 20.4% | 63.4 | -4.7%
COC(=O)[C@H](C)[C@H](CC(C)C)NC(=O)[C@H](C)[C@H](CC(C)C)NC(=O)c1ccccn1 | / | 4.1% | / | / | / | /
O=C(Nc1ccccc1Cl)C1CCN(c2nc3ccccc3nc2C(F)(F)F)CC1 | 4.8% | / | / | / | 6.5 | -3.8%[46.1 µM]
O=C(NCC1CCCCC1)c1nnc(C(=O)NCC2CCCCC2)c2c1[nH]c1ccccc12 | / | -2.3% | / | / | / | /
CCN(CC(=O)Nc1c(F)cccc1F)C(=O)c1ccc(OC)c(S(=O)(=O)NC2CCCC2)c1 | 34.5% | / | / | / | -71.6* | /
COC(=O)c1ccccc1NC(=O)c1cc(CN2CCCC2)on1 | -10.0% | / | / | / | 16.0 | 1.3%[46.1 µM]
CC1(C(=O)NS(=O)(=O)Cc2ccccc2)CCN1C(=O)Cc1ccccc1Cl (centres undefined) | -20.8% | / | / | / | -62.3* | /
CCN(CC)S(=O)(=O)c1ccc2c(c1)N(CC(=O)NCCCN1CCN(c3cc(Cl)ccc3C)CC1)C(=O)CO2 | ? | / | 12.6µM* | / | -74.0* | ?
CCC[C@@H](/C=C/C(=O)OCC)NC(=O)C(F)(F)F | / | / | / | / | -4.6 | /
Cc1nc2ccccc2n1CC(O)COc1ccccc1Cl (centres undefined) | ? | -7.0% | / | ? | -74.1* | /
SMILES | FMDV antiviral | FBPA Giardia inh | MARV entry inh | HCV inhibitor | HCMV inh | LASV entry inh
COc1cc2ncc(S(=O)(=O)c3ccccc3)c(N3CCCC(C)C3)c2cc1OC (centres undefined) | -28.0% | -5.7% | / | 11.2µM* | -21.2 | /
CC(C)NC(=O)c1cnc(N2CCN(c3ccccn3)CC2)c2ccccc12 | ? | -7.2% | ? | ? | -2.3 | ?
CCCCCCCC#Cc1ccccc1/C=N/S(=O)C(C)(C)C (centres undefined) | / | 0.1%[12.9 µM] | / | / | / | /
O=C(/C=C/c1cccs1)Nc1ccc(N2CCOCC2)c(S(=O)(=O)Nc2cc(Cl)ccc2Cl)c1 | 36.9% | 0.9% | -28.6% | ? | -11.3 | -4.0%
CC(=O)NCCNc1nc2c(-c3cccc(C)c3)nnn2c2ccccc12 | -3.4% | 5.7% | / | 14.1µM* | -17.9 | /
Cc1ccc(NC(=O)c2ccc3c(c2)OCCO3)cc1C | 12.6µM* | -4.3% | ? | ? | -25.8 | ?
CCC1=C(O)CC(O)=C(C2NNC(CCC(=O)O)C2C2NC3CCCCC3N2C)C1 (centres undefined) | / | / | 5.3%[46.1 µM] | / | / | /

Bioassay records as filed in PubChem.
